Laboratory results as given in PubChem BioAssay AID1259400 (National Center for Advancing Translational Sciences (NCATS), 2018).
The whole screen tested about 350,000 compounds, of which about 2,100 (0.6%) were called active. About 1% were inconclusive and are not listed.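 How the source made its calls: active means activity change of -60% or lower, but not beyond a set lower limit; inconclusive means change between -60% and -40%, or beyond the set limit; inactive means change above -40%.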 The list comes from a sample in which actives are over-represented; it also holds similar structures and randomly drawn compounds.

Each compound was assayed against Relaxin receptor 1 (Homo sapiens) (UniProt Q9HBX9) (assay: qHTS Assay for Antagonists of the Relaxin Receptor RXFP1). Details: HEK293-RXFP1, relaxin-stimulated cAMP HTRF, 30 min; at 57.5 µM; stronger effect = lower value.
Chain of Relaxin receptor 1 (Homo sapiens) (Q9HBX9 whole entry, looked up): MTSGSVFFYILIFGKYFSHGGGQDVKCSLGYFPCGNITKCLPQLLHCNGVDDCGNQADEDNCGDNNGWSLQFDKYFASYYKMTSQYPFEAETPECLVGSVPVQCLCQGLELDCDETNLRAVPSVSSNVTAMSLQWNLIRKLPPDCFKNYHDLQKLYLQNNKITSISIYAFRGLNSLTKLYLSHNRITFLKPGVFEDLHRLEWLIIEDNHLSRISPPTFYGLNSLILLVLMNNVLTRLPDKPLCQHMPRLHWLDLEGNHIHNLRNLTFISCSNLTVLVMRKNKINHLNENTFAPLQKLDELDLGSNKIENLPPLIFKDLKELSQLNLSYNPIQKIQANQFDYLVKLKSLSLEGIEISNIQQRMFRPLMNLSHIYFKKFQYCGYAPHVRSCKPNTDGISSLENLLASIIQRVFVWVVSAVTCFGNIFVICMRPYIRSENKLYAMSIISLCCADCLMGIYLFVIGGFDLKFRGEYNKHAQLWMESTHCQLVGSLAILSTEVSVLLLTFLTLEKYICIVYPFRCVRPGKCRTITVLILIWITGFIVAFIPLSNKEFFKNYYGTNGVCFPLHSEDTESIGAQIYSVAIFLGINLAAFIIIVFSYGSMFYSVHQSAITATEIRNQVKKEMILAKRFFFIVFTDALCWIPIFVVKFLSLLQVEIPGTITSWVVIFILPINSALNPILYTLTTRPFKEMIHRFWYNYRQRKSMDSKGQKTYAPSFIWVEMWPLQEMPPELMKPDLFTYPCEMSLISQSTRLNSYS
On the % scale 0 is the no-effect control and ±100 the full control effect.

Activity change, negative = inhibition, active:
C#CCOc1ccc(/C=C2/C(=O)NN(c3ccccc3)C2=O)cc1OC -66.6%, CCCCNC(=O)c1ccc(-n2c(=S)[nH]c3ccccc3c2=O)cc1 -80.7%, O=c1cnnc(Nc2ccccc2F)[nH]1 -93.6%, O=S(=O)(NCCS(=O)(=O)N1CCN(c2ccccc2)CC1)c1ccc(F)cc1 -74.9%, O=C(NNc1nc(N2CCCC2)nc(N2CCCC2)n1)c1ccccc1 -63.3%, CC1(C)CC(N2CCN(C(c3ccccc3)c3ccccc3)CC2)=CC(=[N+]2CCCCC2)C1 -86.5%, O=C(O)c1ccc(N/N=C/c2cn(-c3ccccc3)nc2-c2cccs2)cc1 -105%, Cn1cccc1/C=C1\SC(=O)N(CC(=O)Nc2ccc(F)cc2)C1=O -75.7%, CC(NCc1ccccc1OC1CCCC1)c1ccccc1 (stereo unspecified) -60.9%, CCOC(=O)N1CCc2c(sc(NCc3cccc(F)c3)c2C(=O)Nc2ccccc2OCC)C1 -69.1%, CC(=O)Nc1cccc(-c2csc(Nc3cccc(C)n3)n2)c1 -62.8%, CC(CCCc1ccccc1)NC(=O)c1nn(-c2ccc(Cl)cc2)nc1CO (stereo unspecified) -85.1%, O=C(N/N=C/C=C/c1ccco1)c1cccs1 -79.6%

Activity change, negative = inhibition, inactive:
O=C(CSc1ccc([N+](=O)[O-])cn1)Nc1ccc(N2CCOCC2)c(Cl)c1 -1.58%, Cc1ccc(NC(=O)c2ccco2)cc1 -9.99%, CC(=O)OC1=C(C(C)=O)N(Cc2ccccc2)S(=O)(=O)c2ccccc21 -3.88%, Cc1cc(C)n2nc(SCC(N)=O)nc2n1 -10.1%, CSc1ccccc1NC(=O)CCS(=O)(=O)c1nc(-c2cccs2)cc(C(F)(F)F)n1 0.767%, CC(C)Cn1c(=O)c2ccccc2n2c(-c3cccc(Cl)c3)nnc12 -13.9%, CCCC12CN3CC(CCC)(CN(C1)C3c1c[nH]c3ccc(OC)cc13)C2=O (stereo unspecified) -18.6%, Cc1ccc(Cl)cc1NC(=O)C(C)n1nnc2sc(-c3ccccc3)cc2c1=O (stereo unspecified) -12.2%, CCc1nnc(SCc2c(F)cccc2Cl)c2cc3sccc3n12 3.15%, Cn1c(C(=O)N2CCC(C(=O)N3CCN(c4ccccc4)CC3)CC2)cc2sccc21 -7.62%, O=C(/C=C/c1cc2c(cc1Br)OCO2)NCc1ccc(Cl)cc1 0.543%, CN1CCN(CCCNC(=O)c2ccc(/C=C3\Oc4ccccc4N(Cc4ccc(Cl)cc4)C3=O)cc2)CC1 6.65%, O=C(O)c1c(CNCc2cccc(F)c2)c2ccccc2n1Cc1ccccc1 -7.86%, COc1cc(OC)c(NC(=O)N2CC3CCCN3c3ccccc32)cc1Cl (stereo unspecified) -23.5%, CCN(CC)c1ccc(NS(=O)(=O)c2cc(-c3cc(C)no3)ccc2C)c(C)c1 -32.3%, O=C(Nc1nc2c(s1)CCCC2)c1ccccc1F -33.1%, COc1ccc(-c2csc(Nc3cccc(C)n3)n2)cc1OC -15.8%, CN1CCc2ccccc2C1Cc1ccccc1NC(=O)c1sc2ccccc2c1Cl (stereo unspecified) 5.13%, Cc1ccc(-c2nc(S(=O)(=O)c3ccc(C)cc3)c(N3CCCCCC3)o2)cc1 2.42%, CCS(=O)(=O)c1ncc(N(Cc2ccc(F)cc2)Cc2ccco2)c(C(=O)Nc2cc(C)ccc2C)n1 -11.8%, CCN1CCN(c2cc(C)c3cc(NC(=O)c4cc(Cl)ccc4OC)ccc3n2)CC1 -19.5%, CCCN(CCC)CCNC(=O)c1ccc2c(c1)NC(=O)C(CS(=O)(=O)Cc1cccc(Br)c1)N2 (stereo unspecified) -10.4%, Cc1ccc2nc3c(cc(C(=O)NC4CCCCC4)c(=N)n3C(C)C)c(=O)n2c1 -8.15%, CCc1nc2nc(C)cc(Nc3ccc(F)c(Cl)c3)n2n1 -7.58%, O=C(Nc1ccccc1Cl)N1CCC(CN2CCCC2)CC1 2.65%, C#CCOc1ccc(/C=C2/C(=O)ON=C2C)cc1OCC -2.39%, Cc1cccc(N2CCN(C(=O)C3CCN(S(=O)(=O)c4cnc[nH]4)CC3)CC2)c1C -5.38%, COc1ccc(OC)c(NC(=O)CSC2=Nc3ccccc3C3=NC(CC(=O)NCc4ccc(F)cc4)C(=O)N23)c1 (stereo unspecified) -11.9%, COC(=O)c1c(NC(=O)c2cc(=O)c3c(C)cc(C)cc3o2)sc2c1CCCC2 3.21%, COC(=O)c1c(C)c(C)nc(N)c1C#N 9.32%, CCCNC(=O)CCC(=O)N1Cc2ccccc2Oc2ncccc21 -2.12%, Cc1ccc(Cn2c(=O)n(Cc3nc(-c4ccccc4)no3)c(=O)c3cc4c(cc32)OCO4)cc1 15.5%, COc1cc(C(=O)NCc2ccc3c(c2)cc(C)n3C)cc(OC)c1OC 12%, COc1ccc(OC)c(NC(=O)/C=C/c2ccc(C)o2)c1 -0.228%, CC1(C)OC[C@@H](COC(=O)CCc2ccc(OC[C@@H](O)CNCCNC(=O)N3CCOCC3)cc2)O1 -4.26%, CCN(C(=O)CSc1nnc(C)n2c1cc1occc12)c1ccccc1 -12.2%, COc1ccccc1Nc1c2c(nc3ccc(NC(=O)/C=C/c4cc(OC)c(OC)c(OC)c4)cc13)CCCC2 5.51%, C=C(C)COc1ccc(-c2ncncc2-c2ccc(OC)cc2)c(O)c1 -10.6%, O=C(NNC(=O)c1ccco1)Nc1ccccc1 -5.56%, COc1ccc(S(=O)(=O)NCC(c2ccc(N(C)C)cc2)N2CCc3ccccc32)cc1OC (stereo unspecified) -3.43%, COc1ccc(N2CCN(C(=O)C3CCCN(C(=O)c4cc5sccc5n4C)C3)CC2)cc1 (stereo unspecified) -23.3%, Cc1ccc(C)c(N2CCN(C(=O)Cn3nc(C)c4sc5ccccc5c4c3=O)CC2)c1 -3.69%, O=C(CCN1CCN(C/C=C/c2ccccc2)CC1)Nc1ccccc1Cl 3.3%, CN1CCN(c2oc(-c3ccc(COc4ccc(Cl)cc4)o3)nc2C#N)CC1 -10.5%, Cc1ccc(-n2ncc3c2CCCC3NC(=O)c2cnccn2)cc1C (stereo unspecified) -3.03%, O=C(CSc1nc2c(c(=O)[nH]1)CN(Cc1ccc(F)cc1)CC2)Nc1ccccc1Cl -5.69%, CCOc1ccc(-c2nonc2NC(=O)c2oc3ccc(C)cc3c2C)cc1OCC 6.02%, CO/N=C(\C(=O)N[C@@H]1C(=O)N2C(C(=O)O)=C(Cn3nnc(C)n3)CS[C@H]12)c1csc(N)n1 10%
